# High-throughput results: PubChem BioAssay, several laboratories
# Jurkat NFkB inh – inhibitors of induced NF-kB luciferase reporter, primary screen, TCR NF-kB activation inhibitor project, cell-based, luminescence, uHTS; Jurkat, PMA/ionomycin-induced NF-kB luciferase reporter; inhibition, % at 4 µM; 330,000 compounds, 0.53% hits; in the data active means inhibition above about 50%
# Gli-Sufu block – Gli-Sufu pathway antagonists, primary screen, luciferase luminescence, Sufu-KO-LIGHT cells, uHTS; 340,000 compounds, 0.74% hits; inhibition, % at 5 µM; Sufu-KO-LIGHT fibroblasts, Gli luciferase reporter luminescence;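 active means inhibition above about 55%, limit read from the data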
# Mdm2 MdmX PPI – inhibitors of human Mdm2-MdmX association, primary screen, cell-based, luminescence, split luciferase, SaOS-2, uHTS; Protein Mdm4 (Homo sapiens) + E3 ubiquitin-protein ligase Mdm2 (Homo sapiens), …; SaOS-2 split-luciferase Mdm2/MdmX complementation; inhibition, % at 8 µM; 330,000 compounds, 3% hits; AID 485346, 2010;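 active means inhibition of at least 50% at 8 µM in the primary screen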
# Target sequence (O15151 whole entry, looked up): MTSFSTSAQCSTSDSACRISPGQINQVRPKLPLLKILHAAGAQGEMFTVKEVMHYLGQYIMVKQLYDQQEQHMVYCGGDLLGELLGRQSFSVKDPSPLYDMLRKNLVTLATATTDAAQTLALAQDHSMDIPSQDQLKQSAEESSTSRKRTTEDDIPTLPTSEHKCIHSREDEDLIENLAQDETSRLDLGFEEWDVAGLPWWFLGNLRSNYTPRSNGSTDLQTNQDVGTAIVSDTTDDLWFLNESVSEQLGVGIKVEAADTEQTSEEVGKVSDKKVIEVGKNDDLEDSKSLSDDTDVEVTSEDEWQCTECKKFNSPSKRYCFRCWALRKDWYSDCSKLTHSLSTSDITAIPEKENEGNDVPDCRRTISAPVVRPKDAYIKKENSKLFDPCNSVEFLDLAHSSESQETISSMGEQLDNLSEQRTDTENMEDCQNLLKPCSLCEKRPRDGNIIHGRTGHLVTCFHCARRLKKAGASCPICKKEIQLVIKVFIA
# Target sequence (Q00987 whole entry, looked up): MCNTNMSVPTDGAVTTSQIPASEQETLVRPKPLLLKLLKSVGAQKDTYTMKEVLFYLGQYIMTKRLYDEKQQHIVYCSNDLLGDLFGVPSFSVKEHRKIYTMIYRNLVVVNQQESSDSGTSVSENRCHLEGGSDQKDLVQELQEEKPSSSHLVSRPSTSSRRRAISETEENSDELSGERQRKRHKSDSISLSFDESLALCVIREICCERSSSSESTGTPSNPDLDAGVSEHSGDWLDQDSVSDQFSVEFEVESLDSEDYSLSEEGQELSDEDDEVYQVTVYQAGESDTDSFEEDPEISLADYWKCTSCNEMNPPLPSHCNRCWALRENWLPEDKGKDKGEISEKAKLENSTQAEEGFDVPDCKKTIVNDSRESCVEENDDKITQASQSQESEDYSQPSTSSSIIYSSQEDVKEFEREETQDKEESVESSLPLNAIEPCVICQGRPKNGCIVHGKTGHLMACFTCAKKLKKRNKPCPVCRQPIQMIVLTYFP
# aSyn UTR inh – MLPCN primary screen, SNCA 5' untranslated region. alpha-synuclein 5'UTR reporter, inhibitor activity. inhibition, % (tested at 7.5 µM). 300,000 compounds, 0.82% hits; in the data active means inhibition above about 60%;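 further: H4 neuroglioblastoma cells stably carrying SNCA 5'UTR luciferase fusion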
# KLF5 inhibitor – KLF5 expression inhibitors, primary screen, DLD-1 cells, luminescence; DLD-1 KLF5 promoter-luciferase reporter; inhibition, % at 5 µM; 290,000 compounds, 0.23% hits;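 active means inhibition above a per-plate limit of that plate's mean compound inhibition plus 3 SD, cut at about 60% in these data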;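 further: higher means less KLF5 promoter-driven luciferase light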
# 697 NFkB inh – inhibitors of PMA/ionomycin-induced NF-kB reporter, 697 cells, primary screen, B-cell NF-kB inhibitor project, cell-based, luminescence, uHTS; 330,000 compounds, 0.33% hits; inhibition, % at 4 µM; 697 B-cell NF-kB luciferase reporter, 16 h; in the data active means inhibition above about 35%
# Jurkat NFkB conf – PMA/ionomycin-induced NF-kB reporter inhibitors, Jurkat retest, confirmation, T-cell NF-kB inhibitor project, cell-based, luminescence, single concentration; shares compounds with Jurkat NFkB inh; Jurkat NF-kB luciferase, 16 h; inhibition, % at 4 µM; 2,700 compounds, 27% hits;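 active means inhibition reaching about 45% at 4 µM in either replicate, limit read from the data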
# 697 NFkB conf – PMA/ionomycin-induced NF-kB reporter inhibitors, 697 retest, confirmation, B-cell NF-kB inhibitor project, cell-based, luminescence, single concentration; shares compounds with 697 NFkB inh; 697 B-cell NF-kB luciferase, 16 h; inhibition, % at 4 µM; 2,000 compounds, 35% hits; in the data active means inhibition mostly above about 28%, no sharp cut-off; inactive means mostly below about 22%
# Numbers stand for hits; . = inactive; / = not tested or not shown. Rows were chosen to be rich in hits. Some 4.1% of all compounds tested hit in one or more screens of this group.
SMILES,Jurkat NFkB inh,Gli-Sufu block,Mdm2 MdmX PPI,aSyn UTR inh,KLF5 inhibitor,697 NFkB inh,Jurkat NFkB conf,697 NFkB conf
CCCc1nc2oc3ccccc3c(=O)c2c(=O)n1-c1ccc(C)cc1,.,.,.,.,.,.,.,/
O=C(Nc1ccc(C#Cc2ccccc2)cc1)C1CC1,.,.,.,.,.,.,.,.
CCOC(=O)CSc1nc2cc3c(cc2cc1C#N)OCO3,.,.,.,/,.,.,.,/
C=CCSc1nnc(-c2ccc(Cl)cc2Cl)o1,.,.,.,.,.,.,.,/
C/C=C1\COC(C(=O)NCc2ccccc2)(C(F)(F)F)C=C1C=C1CCCCC1 (stereo not given),.,.,.,.,/,.,/,/
COc1cc(SC)ccc1C(=O)Nc1ccc2c(c1)OCO2,/,.,/,.,.,/,/,/
CCOC(=O)c1sc(NC(=O)c2ccc(Cl)s2)cc1C,.,.,.,.,.,.,.,/
CC(=Nc1ccccc1)c1sc2ccccc2c1O,.,.,.,.,.,.,.,.
Cc1cccc(OCC(=O)Nc2nccs2)c1C,.,.,.,.,.,.,.,/
COc1cc2nc(NC(=O)c3ccccc3)sc(=O)c2cc1OC,82,.,.,.,.,43,89,54
COc1ccc(OC)c(N(CC(=O)NCCSCc2ccc(C)cc2)S(C)(=O)=O)c1,.,.,.,.,.,.,/,/
Cc1ccc2ccccc2c1CSc1nc(N)nc2c1ncn2CC(C)C,/,.,/,/,/,/,/,/
COc1ccc2nc(NC(=O)Nc3ccccc3)sc2c1,.,.,.,.,.,.,.,.
CCn1c(COc2ccccc2)nnc1SCC(=O)Nc1ccc(N2CCOCC2)cc1,.,.,.,.,.,.,/,/
Cc1cc(C(=O)NNC(=S)NC(C)c2ccccc2)c2ccccc2n1 (stereo not given),.,.,.,.,.,.,/,/
COc1cccc(C(=O)Nc2nnc(-c3ccc(Cl)cc3)o2)c1,.,.,.,.,/,.,/,/
Cc1cc2nc(-c3ccc(SCC(=O)NC(C)C)nc3)[nH]c2cc1C,.,/,.,.,.,.,/,/
O=C(Oc1ccc2ccccc2c1Cl)N1CCCCCC1,.,.,.,.,.,.,.,.
Cc1ccc2nc(NC(=O)c3ccccc3F)sc2c1,.,.,.,.,.,.,.,.
CCN(CC)C(=O)CSc1nc2cc3c(cc2c(=O)n1CCCCCC(=O)NCc1ccc(OC)cc1)OCO3,.,.,.,.,.,.,/,/
CCC(=O)Nc1ccc2nc(C3CC3)n(Cc3ccc(C(C)(C)C)cc3)c(=O)c2c1,.,.,.,.,.,.,.,.
c1ccc2c(c1)CCN(c1ncnc3c1[nH]c1ccccc13)C2,50,79,.,.,/,43,59,.
COc1cccc(N/C=C/C(=O)c2ccc(C)cc2)c1,.,.,.,.,.,.,.,.
Cc1ccccc1-c1cc(-c2ccccc2O)on1,.,.,.,.,.,.,.,/
Cc1cccc(-c2cc3nc4c(c(NCc5ccco5)n3n2)CCCC4)c1,.,.,.,.,.,.,.,.
SMILES,Jurkat NFkB inh,Gli-Sufu block,Mdm2 MdmX PPI,aSyn UTR inh,KLF5 inhibitor,697 NFkB inh,Jurkat NFkB conf,697 NFkB conf
COc1ccc(NC(=O)c2cc(S(=O)(=O)N3CCCCC3)c[nH]2)cc1Cl,.,.,.,.,.,.,/,/
COc1ccc2oc(C(=O)N3CCc4ccccc43)c(C)c2c1,.,.,.,.,.,.,.,.
CCC(C)NC(=O)c1cc2cc3ccc(OC)cc3nc2s1 (stereo not given),.,.,.,.,.,.,.,.
C/C(=N\Nc1nc(-c2ccccc2O)nc2ccccc12)c1ccccc1,.,.,.,.,.,.,/,/
CCOC(=O)c1sc(Nc2ccccc2Cl)nc1C,.,.,.,.,.,.,/,/
Cc1ccc2nc(-c3ccc(NC(=O)C4CCCO4)cc3)[nH]c2c1 (stereo not given),.,.,.,.,.,.,.,/
FC(F)Oc1ccc(NC(=S)N2CCc3ccccc32)cc1,.,.,.,.,.,.,/,/
CC(/C=N/Nc1nc2ccccc2[nH]1)=C\c1ccccc1,.,.,.,.,.,.,.,.
COc1ccc(CNCc2cc3c(C(C)(C)C)nn(-c4ccccc4)c3[nH]c2=O)cc1,.,.,.,.,.,.,/,/
CCOC(=O)c1sc2nc3c(cc2c1N)COC(C(C)C)C3 (stereo not given),.,.,.,.,.,.,.,.
CCN(Cc1cc(=O)n2ccsc2n1)c1cccc2ccccc12,.,.,.,.,.,.,/,/
Nc1c(-c2ccc(Cl)cc2)cnc2c(-c3ccc(F)cc3)cnn12,.,.,.,.,.,.,.,.
COc1ccc(-c2nn(C)c3sc(C(=O)NCc4ccco4)cc23)cc1OC,.,.,.,.,.,.,/,/
CC(=O)N1c2ccc(S(=O)(=O)N3CCCC3)cc2CC1C(=O)NC(C)C (stereo not given),.,.,.,.,.,.,/,/
CC(=O)Nc1ccc(-c2nc3cc(Cl)ccc3o2)cc1,.,.,.,.,.,.,.,/
Cc1ccnc(NC(=O)c2sc3ccccc3c2Cl)c1,.,.,.,78,.,.,.,.
C/C(CC(=O)NC1CCCC1)=N\NC(=O)c1ccc([N+](=O)[O-])c(Cl)c1,/,.,/,/,.,/,/,/
O=C(Oc1ccc2ccccc2c1Cl)N1CCCC1,.,.,.,.,.,.,.,.
COc1ccc2[nH]c(C(=O)N(C)c3ccc(F)cc3F)cc2c1,.,.,.,.,.,.,/,/
COc1ccc(-c2cc3nc4n(c(=O)c3s2)CCCCC4)cc1,.,.,.,.,.,.,.,.
CC(=O)Nc1nc(-c2ccc(Cl)cc2)ns1,.,.,.,.,.,.,/,/
CC(C)Sc1nc2sccc2c(=O)n1-c1ccccc1,.,.,.,.,.,.,/,/
CCOC(=O)c1nn(-c2ccc3c(c2)CCN3C(C)=O)cc1O,.,.,.,.,.,36.3,/,.
